# Bioassay records (PubChem)
# An excerpt weighted towards active compounds, which were near 3.5% of everything screened.
# BoNT-F LC inh = BoNT/F light chain protease inhibitors, primary screen, biochemical, flow cytometry, MLPCN library | inhibition, % at 10 µM | AID 588497, 2011 | Multiplex microsphere protease cleavage assay | 0.22% of 360,000 active | Botulinum neurotoxin type F light chain protease (Clostridium botulinum); in the data active means inhibition above about 35%, passing the limit was not always enough; inconclusive means no clear call, values can overlap the other calls; further: plate controls were buffer without enzyme for full effect and enzyme alone for no effect
# BoNT A protease = BoNT/A light chain protease inhibitors, primary screen, biochemical, flow cytometry, MLPCN library; multiplex microsphere protease substrate cleavage; 0.17% of 360,000 active; Botulinum neurotoxin type A light chain protease (Clostridium botulinum A str. ATCC 3502); inhibition, % at 10 µM; AID 588499, 2011; further: plate controls were buffer without enzyme for full effect and enzyme alone for no effect
# Bead autofluor = compound fluorescence in toxin protease inhibitor counterscreen; compound autofluorescence counterscreen, microsphere flow cytometry; stronger effect = higher value; 3.1% of 360,000 active; fluorescence intensity (test concentration not listed); in the data active means fluorescence intensity above about 16000; inconclusive means no clear call, values can overlap the other calls
# BH1578 lux ind = inducers of Vibrio cholerae quorum light production without autoinducers, primary screen, BH1578 luxS cqsA deficient, single point; V. cholerae BH1578 lux reporter, luminescence, 6 h; activation, % at 18.7 µM; 0.16% of 350,000 active; AID 588436, 2011; in the data active means activation mostly above about 9.7%, no sharp cut-off; inconclusive means no clear call, values can overlap the other calls; inactive means mostly below about 3.7%
# Anthrax LF inh2 = Bacillus anthracis LF protease inhibitors, primary screen, biochemical, multiplex microsphere, MLPCN library. multiplex microsphere protease cleavage assay. inhibition, % at 10 µM. AID 588501, 2011. 0.12% of 360,000 active. Lethal factor (Bacillus anthracis), P15917; further: plate controls were buffer without enzyme for full effect and enzyme alone for no effect
# Target sequence (P15917 whole entry, looked up): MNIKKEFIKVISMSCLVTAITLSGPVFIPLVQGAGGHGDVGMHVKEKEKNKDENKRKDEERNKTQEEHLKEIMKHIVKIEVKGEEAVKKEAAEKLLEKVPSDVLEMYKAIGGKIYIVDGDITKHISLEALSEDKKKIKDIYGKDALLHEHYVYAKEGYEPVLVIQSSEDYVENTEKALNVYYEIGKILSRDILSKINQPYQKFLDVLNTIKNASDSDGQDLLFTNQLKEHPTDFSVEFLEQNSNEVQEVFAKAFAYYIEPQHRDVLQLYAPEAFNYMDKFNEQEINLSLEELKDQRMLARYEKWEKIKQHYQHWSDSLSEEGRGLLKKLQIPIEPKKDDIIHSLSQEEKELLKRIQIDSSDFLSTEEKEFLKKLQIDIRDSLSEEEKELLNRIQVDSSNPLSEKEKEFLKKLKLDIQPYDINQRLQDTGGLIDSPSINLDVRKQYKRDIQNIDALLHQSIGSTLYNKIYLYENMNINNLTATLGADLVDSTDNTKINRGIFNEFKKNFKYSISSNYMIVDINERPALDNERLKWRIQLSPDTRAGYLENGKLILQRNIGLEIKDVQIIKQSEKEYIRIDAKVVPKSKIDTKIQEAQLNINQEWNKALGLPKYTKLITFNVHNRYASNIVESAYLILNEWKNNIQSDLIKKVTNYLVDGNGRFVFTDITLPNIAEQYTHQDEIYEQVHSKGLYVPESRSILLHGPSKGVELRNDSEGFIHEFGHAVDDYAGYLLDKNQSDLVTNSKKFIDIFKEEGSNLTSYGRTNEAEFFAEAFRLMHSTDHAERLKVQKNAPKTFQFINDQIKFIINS
# * marks the source's active call; other numbers are inactive results; i = inactive; ? = inconclusive; . = no result given; ! = not active in a repeat. Unless noted, no stated cut-off is given here; in the data, active means inhibition above about 30%; inconclusive means no clear call, values can overlap the other calls; inactive means below that.
SMILES,BoNT-F LC inh,BoNT A protease,Bead autofluor,BH1578 lux ind,Anthrax LF inh2
Cc1cccc(CSc2nnnn2-c2ccccc2)c1,3.5,0.3,2478,i,-4.0
Cc1ccc(O)c(CNc2nc3ccccc3n2C(C)C)c1,37.7*,-2.2,3526,-0.3,-2.0
Cc1cccn2c(=O)c(C=Nc3ccc(Cl)cc3)c(NCCO)nc12,-3.5,-2.2,21575*,-0.3,-0.5
Cn1c2ccccc2c2nnc(SCC(=O)NC3CCCC3)nc21,9.2,-2.0,3743,-3.1,-6.1
O=C(COc1ccc(-c2ccccc2)cc1)N1CCN(S(=O)(=O)Cc2ccccc2)CC1,0.7,-0.1,16462*,-0.2,-4.4
Cc1ccccc1OCCCCCNCCO,-11.6,-0.3,11071,5.6,-2.4
c1csc(-c2nnc(Cc3cccc4ccccc34)o2)c1,-5.5,?,23714*,-1.4,-2.8
Cc1onc(-c2ccccc2)c1C(=O)c1ccccc1,?,3.3,3333,-2.3,-2.5
O=c1ncn(-c2ccccc2F)c2ncccc12,4.1,4.0,21215*,11.1,1.2
CC(=O)Nc1ccc(S(=O)(=O)NC2(C(F)(F)F)NC(=O)N(C3CCCCC3)C2=O)cc1 (configuration not stated),-0.5,?,23390*,-1.5,-4.7
Cc1ccc2nsnc2c1S(=O)(=O)NCc1ccncc1,-1.9,0.5,3684,0.9,-4.5
CCS(=O)(=O)N1Cc2ccccc2CC1C(=O)N1CCN(c2cccc(C)c2C)CC1 (configuration not stated),-1.7,1.5,23317*,-7.1,-5.1
CN(C)C(=O)N1CCC(C(=O)NCc2ccccc2)CC1,3.7,1.2,6437,-1.7,-0.4
Cc1ccc(F)c(NC(=O)/C(C#N)=C(\O)c2ccc(C(C)(C)C)cc2)c1,1.5,0.4,1937,-0.5,0.1
Cc1ccccc1/C=C1\SC(=S)N(/N=C/c2cc([N+](=O)[O-])ccc2O)C1=O,0.7,0.0,1952,-0.5,-2.1
NC(=O)CSc1nnc(Cn2c(=O)sc3ccccc32)n1-c1cccc(Cl)c1,1.1,0.0,16396*,0.2,-1.6
Cc1cc(NCCCN2CCOCC2)n2ncc(-c3ccc(Cl)cc3)c2n1,-4.1,?,23672*,i,-1.2
Nc1nc(Cl)cc(N2CCCC2)n1,-5.1,-1.2,4619,-0.1,-6.9
COc1cccc(Oc2cc(Cl)nc(N)n2)c1,31.5,-0.1,3929,i,-7.2
CCOc1ccccc1NC(=O)CSc1nnc(Cc2cccn2C)n1-c1ccc(F)cc1,-5.8,0.2,6165,-0.4,-5.8
COc1ccccc1N1CCN(CCCN=C2CC(=O)N(C)C(=O)N2C)CC1,-2.8,-0.6,5532,-0.6,-0.2
COc1ccc(/C=C/C(=O)c2sc(-c3ccccc3)nc2C)cc1,-2.3,2.1,23221*,i,3.4
O=C(Nc1ccccc1)N1CCN(c2nc3ccccc3s2)CC1,2.8,2.2,21122*,i,-1.1
COc1cccc(C=NNc2ccc([N+](=O)[O-])cn2)c1OC,-13.0,0.6,4000,i,-3.8
COc1ccc(C2=NOC(COc3ccc4c(C)cc(=O)oc4c3)C2)c(OC)c1 (configuration not stated),-24.3,-7.6,3880,6.2,?
SMILES,BoNT-F LC inh,BoNT A protease,Bead autofluor,BH1578 lux ind,Anthrax LF inh2
CC(OC(=O)c1ccc(Cl)nc1)C(=O)NC1CCCC1 (configuration not stated),-8.2,-3.2,9164,2.6,-4.3
CCc1ccc(OS(=O)(=O)c2cn(C)c(=O)n(C)c2=O)cc1,4.3,-0.6,4879,1.6,6.7
O=C(Nc1cccc(C(F)(F)F)c1)c1cc2ncc(Br)cn2n1,3.2,4.2,22276*,i,1.4
Cn1nc(-c2ccc(N3CCOCC3)c(NS(=O)(=O)c3ccccc3)c2)c2ccccc2c1=O,-5.2,-6.9,22480*,i,-1.1
CCN(CCn1cccn1)C(=O)CCc1nnc(C2(c3ccc(Cl)cc3)CCC2)o1,-5.4,0.5,2561,i,0.3
COc1ccc(C(=O)Nc2cc(-c3ccccc3)nn2-c2ccccc2F)cc1,6.5,-0.1,3002,2.2,7.6
Cc1nc2ncnn2c(N2CCN(C(=O)Cc3cccs3)CC2)c1C,2.2,3.3,22223*,-0.4,-5.5
COc1ccc(CN=CC2=C(O)CC(C)(C)CC2=O)cc1,-3.8,-1.6,24658*,i,-1.9
O=Cc1cn(CCOc2ccccc2F)c2ccccc12,29.4,-1.8,3895,-0.3,6.1
Cc1ccc(C(c2nnnn2C(C)(C)C)N2CCC(C)CC2)cc1 (configuration not stated),4.3,1.7,20278*,-0.4,-5.7
COc1ccccc1N1CCN(C(=O)CN(C)S(=O)(=O)c2ccc(C)cc2)CC1,-1.9,-0.3,3551,i,0.7
C=CCc1cc(OC)ccc1OCC(O)CN1CCN(c2ccc(OC)cc2)CC1 (configuration not stated),-12.8,?,22414*!,1.4,-2.5
Oc1ccc2ccccc2c1/C=N/n1cnnc1,1.8,2.4,22040*,i,-1.5
C=CCn1c(O)c(N=O)c2ccccc21,-2.3,-0.8,5775,2.8,-5.6
CC1CC(=O)c2cnc(N)nc2C1 (configuration not stated),-4.0,-1.6,22837*,i,-10.7
O=C1CCCCN1CCCC(=O)N1CCCC(Nc2ccc(F)c(F)c2)C1 (configuration not stated),.,.,.,0.4,.
Cc1ccccc1NC(=O)c1ccc(CSc2ncccn2)cc1,-0.2,-0.4,16598*,0.3,-2.0
CCn1c2nc(SCCN3CCOCC3)nnc2c2cc(C)cc(C)c21,-22.0,-1.3,4439,i,-1.5
Cn1c(SCc2ccc(F)cc2)nnc1-c1ccccn1,-2.1,-2.7,23620*,-14.3,-1.8
COC(=O)N1c2ccccc2C=Cc2ccccc21,5.8,0.7,4077,-0.3,9.0
COc1ccc([C@H]2N[C@]3(CCCN(Cc4ccc(Cl)cc4)C3=O)[C@H]3C(=O)N(Cc4ccccc4)C(=O)[C@@H]23)cc1,-0.1,-0.3,3716,i,-5.2
O=C(Cc1ccccc1)NCCn1ccc2ccccc21,5.6,8.7,6292,-0.1,8.0
CCn1c(=O)n(CC)c2cc(S(=O)(=O)N3CCCCC3)c(C)cc21,-3.5,0.0,10905,-2.8,-5.6
O=P(Nc1cccnc1)(Oc1ccccc1Cl)Oc1ccccc1Cl,86.0*,7.1,7876,-0.3,30.5*
O=C(O)c1ccccc1-c1ccccc1C(=O)NCc1ccco1,-8.3,-1.1,6847,.,-10.6
C/C(=N\NC(=O)Cc1csc(N2CCOCC2)n1)c1ccccc1,-10.2,?,21300*,-1.4,-4.1
